Where a name gives a salt, the structure may show the parent alone. ± gives the standard deviation of the averaged measurements.
Test system: Danio rerio Tg(wt1b:EGFP) embryo, pronephros
Experiment: glomerular width (mean of left and right), fold change vs DMSO control; higher = wider glomerulus
Conditions: 25 µM; exposure: 24-48 hpf
Method in brief: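 Distances and angles describing the pronephros were computed by a Fiji macro from 16 reference points set manually on maximum projections of dorsal images. These images came from dechorionated Tg(wt1b:EGFP) zebrafish embryos held in agarose-filled 96-well plates after exposure to 25 μM compound in 0.5% DMSO, in HEPES-buffered E3 with 0.003% PTU, from 24 to 48 hpf at 28.5°C. Any value more than 2 SD from the feature mean was excluded. Features are stated as fold change relative to the mean of same-day DMSO-treated embryos.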

| SMILES | glomerular width |
| --- | --- |
| CN1CCN(CCCN2c3ccccc3Sc3ccc(C(F)(F)F)cc32)CC1 [Trifluoperazine dihydrochloride] | 0.953 ± 0.015 |
| CC1(C)S[C@@H]2[C@H](NC(=O)[C@H](N)c3ccc(O)cc3)C(=O)N2[C@H]1C(=O)O [Amoxicillin] | 0.961 ± 0.046 |
| NC(=O)N1c2ccccc2CC(=O)c2ccccc21 [Oxcarbazepine] | 1 ± 0.035 |
| O=C1c2ccccc2C(=O)C1c1ccccc1 [Phenindione] | 1.07 ± 0.052 |
| CC(=O)[C@H]1CC[C@H]2[C@@H]3CC=C4C[C@@H](O)CC[C@]4(C)[C@H]3CC[C@]12C [Pregnenolone] | 1.14 ± 0.018 |
| CN1CCN(CC(=O)N2c3ccccc3C(=O)Nc3cccnc32)CC1 [Pirenzepine dihydrochloride] | 0.9891 ± 0.0015 |
| COCC1=C(C(=O)OC(C)OC(=O)OC(C)C)N2C(=O)[C@@H](NC(=O)/C(=N\OC)c3csc(N)n3)[C@H]2SC1 (stereo not given in full) [Cefpodoxime proxetil] | 0.893 ± 0.055 |
| CC(C)OC(=O)CCC/C=C\C[C@@H]1[C@@H](CC[C@@H](O)CCc2ccccc2)[C@H](O)C[C@@H]1O [Latanoprost] | 1.05 ± 0.014 |
| CN(C/C=C/c1ccccc1)Cc1cccc2ccccc12 [Naftifine hydrochloride] | 0.96 ± 0.044 |
| C#C[C@]1(OC(C)=O)CC[C@H]2[C@@H]3CCC4=C[C@@H](OC(C)=O)CC[C@@H]4[C@H]3CC[C@@]21C [Ethynodiol diacetate] | 0.958 ± 0.052 |
| CN(C)CCC(c1ccc(Cl)cc1)c1ccccn1 (stereo not given) [Chlorpheniramine maleate] | 1.04 ± 0.042 |
| COc1cc([C@@H]2c3cc4c(cc3[C@@H](O[C@@H]3O[C@@H]5CO[C@@H](C)O[C@H]5[C@H](O)[C@H]3O)[C@H]3COC(=O)[C@H]23)OCO4)cc(OC)c1O [Etoposide] | 1.052 ± 0.0085 |
| CCC[C@H](N[C@@H](C)C(=O)N1[C@H](C(=O)O)C[C@@H]2CCCC[C@@H]21)C(=O)OCC [Perindopril] | 1.09 ± 0.028 |
| CC(=O)O[C@]1(C(C)=O)CC[C@H]2[C@@H]3C=C(C)C4=CC(=O)CC[C@@H]4[C@H]3CC[C@@]21C [Nomegestrol acetate] | 0.953 ± 0.054 |
| Fc1ccc([C@@H]2CCNC[C@H]2COc2ccc3c(c2)OCO3)cc1 [Paroxetine Hydrochloride] | 1.03 ± 0.042 |
| O=C(O)Cc1sc(-c2ccccc2)nc1-c1ccc(Cl)cc1 [Fentiazac] | 0.503 ± 0.018 |
| Clc1ccc2c(c1)C(N1CCNCC1)=Nc1ccccc1O2 [Amoxapine] | 0.9699 ± 0.0014 |
| CC[C@H]1OC(=O)[C@H](C)[C@@H](O[C@H]2C[C@@](C)(OC)[C@@H](O)[C@H](C)O2)[C@H](C)[C@@H](O[C@@H]2O[C@H](C)C[C@H](N(C)C)[C@H]2O)[C@](C)(O)C[C@@H](C)[C@@H]2N[C@@H](COCCOC)O[C@H]([C@H]2C)[C@]1(C)O [Dirithromycin] | 0.964 ± 0.041 |
| CCOC(=O)[N-]c1c[n+](N2CCOCC2)no1 [Molsidomine] | 0.9963 ± 0.0028 |
| NC[C@@H]1O[C@H](O[C@H]2[C@@H](O)[C@H](O[C@@H]3[C@@H](O)[C@H](N)C[C@H](N)[C@H]3O[C@H]3O[C@H](CO)[C@@H](O)[C@H](O)[C@H]3N)O[C@@H]2CO)[C@H](N)[C@@H](O)[C@@H]1O [Paromomycin sulfate] | 1.07 ± 0.0023 |

| SMILES | glomerular width |
| --- | --- |
| CN(C)CCC(c1ccccc1)c1ccccn1 (stereo not given) [Pheniramine maleate] | 1.07 ± 0.064 |
| O=C(O)COC(=O)Cc1ccccc1Nc1c(Cl)cccc1Cl [Aceclofenac] | 1 ± 0.16 |
| CCN(CC)CCCC(C)Nc1ccnc2cc(Cl)ccc12 (stereo not given) [Chloroquine diphosphate] | 0.959 ± 0.049 |
| COc1ccc(C(=O)NCc2cccnc2)cc1C(=O)NCc1cccnc1 [Picotamide monohydrate] | 1.028 ± 0.0052 |
| CCN(Cc1ccncc1)C(=O)C(CO)c1ccccc1 (stereo not given) [Tropicamide] | 1.08 ± 0.027 |
| Cc1c(C)c2c(c(C)c1O)CCC(C)(C(=O)O)O2 (stereo not given) [Trolox] | 0.963 ± 0.058 |
| C#CCN[C@@H]1CCc2ccccc21 [Rasagiline] | 0.994 ± 0.012 |
| CNC(=C[N+](=O)[O-])NCCSCc1csc(CN(C)C)n1 [Nizatidine] | 0.9023 ± 0.0037 |
| C[C@](N)(Cc1ccc(O)c(O)c1)C(=O)O [Methyldopa (L,-)] | 1.02 ± 0.081 |
| CNc1ncnc2c1ncn2[C@@H]1O[C@H](CO)[C@@H](O)[C@H]1O [N6-methyladenosine] | 1.05 ± 0.029 |
| Nc1ccc(S(=O)(=O)c2ccc(N)cc2)cc1 [Dapsone] | 1.04 ± 0.077 |
| CC(C)C(=O)c1c(C(C)C)nn2ccccc12 [Ibudilast] | 0.92 ± 0.051 |
| OC(CCN1CCCC1)(c1ccccc1)C1CCCCC1 (stereo not given) [Procyclidine hydrochloride] | 1.1 ± 0.013 |
| C=C1c2c(Cl)ccc(O)c2C(=O)C2=C(O)[C@]3(O)C(=O)C(C(N)=O)=C(O)[C@@H](N(C)C)[C@@H]3[C@@H](O)[C@H]12.O=C(O)c1cc(S(=O)(=O)O)ccc1O [Meclocycline sulfosalicylate] | 1.09 ± 0.091 |
| CCOC(=O)[C@H](CCc1ccccc1)N[C@@H](C)C(=O)N1Cc2ccccc2C[C@H]1C(=O)O [Quinapril hydrochloride] | 0.987 ± 0.012 |
| O=C(Nc1ccc([N+](=O)[O-])cc1Cl)c1cc(Cl)ccc1O [Niclosamide] | 0.907 ± 0.04 |
| COc1ccc2c(c1)c(CC(=O)O)c(C)n2C(=O)c1ccc(Cl)cc1 [Indomethacin] | 0.781 ± 0.045 |
| COc1cc(N)c(Cl)cc1C(=O)NC1CCN(Cc2ccccc2)CC1 [Clebopride maleate] | 0.9245 ± 0.0057 |
| NCCC[C@H](N)CC(=O)N[C@H]1CNC(=O)[C@H]([C@H]2C[C@H](O)NC(N)=N2)NC(=O)/C(=C/NC(N)=O)NC(=O)[C@H](CO)NC(=O)[C@H](CO)NC1=O [Viomycin sulfate] | 0.86 ± 0.0024 |
| O=C(O)c1cc(=O)c2c(OCC(O)COc3cccc4oc(C(=O)O)cc(=O)c34)cccc2o1 [Cromolyn disodium salt] | 1.08 ± 0.011 |

— the supplement of paper PMC7366291
